From PubChem BioAssay
GalR3 antag: GalR3 antagonists in HEK293 cells, primary screen, cell-based, fluorescence readout; HEK293 GalR3-CNG cAMP membrane potential fluorescence; galR3 body fused to GalR1 C-terminus; Galanin receptor type 3 (Homo sapiens), O60755; inhibition, % at 3 µM; 360,000 compounds, 0.44% hits;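 active = inhibition above the screen-wide average plus 3 SD, cut at about 13% in these data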;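 also: forskolin and galanin both at EC90 stimulate the cells; cAMP rise reported by CNG channel membrane potential dye signal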
LRH-1 inv ag: LRH-1 (NR5A2) inverse agonists, primary screen, cell-based, luminescence, HEK293T, StAR-luciferase reporter. Nuclear receptor subfamily 5 group A member 2 (Homo sapiens), O00482. LRH-1 transfected, 24 h. inhibition, % at 3.6 µM. 360,000 compounds, 0.13% hits. AID 602396, 2012;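 active = inhibition above the mean inhibition of all tested compounds plus 3 SD, cut at about 73% in these data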
NCOA1 inh: SRC1 coactivator transcriptional activity inhibitors, primary screen, cell-based, luminescence | Nuclear receptor coactivator 1 (Homo sapiens), Q15788 | HEK293 GAL4-SRC1 luciferase reporter | inhibition, % at 3.6 µM | 360,000 compounds, 0.12% hits | AID 588354, 2011;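 active = inhibition above the campaign mean plus 3 SD, with each screening campaign given its own cutoff, cut at about 60% in these data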
Target sequence (Q15788 whole entry, looked up, the tested form may be a part): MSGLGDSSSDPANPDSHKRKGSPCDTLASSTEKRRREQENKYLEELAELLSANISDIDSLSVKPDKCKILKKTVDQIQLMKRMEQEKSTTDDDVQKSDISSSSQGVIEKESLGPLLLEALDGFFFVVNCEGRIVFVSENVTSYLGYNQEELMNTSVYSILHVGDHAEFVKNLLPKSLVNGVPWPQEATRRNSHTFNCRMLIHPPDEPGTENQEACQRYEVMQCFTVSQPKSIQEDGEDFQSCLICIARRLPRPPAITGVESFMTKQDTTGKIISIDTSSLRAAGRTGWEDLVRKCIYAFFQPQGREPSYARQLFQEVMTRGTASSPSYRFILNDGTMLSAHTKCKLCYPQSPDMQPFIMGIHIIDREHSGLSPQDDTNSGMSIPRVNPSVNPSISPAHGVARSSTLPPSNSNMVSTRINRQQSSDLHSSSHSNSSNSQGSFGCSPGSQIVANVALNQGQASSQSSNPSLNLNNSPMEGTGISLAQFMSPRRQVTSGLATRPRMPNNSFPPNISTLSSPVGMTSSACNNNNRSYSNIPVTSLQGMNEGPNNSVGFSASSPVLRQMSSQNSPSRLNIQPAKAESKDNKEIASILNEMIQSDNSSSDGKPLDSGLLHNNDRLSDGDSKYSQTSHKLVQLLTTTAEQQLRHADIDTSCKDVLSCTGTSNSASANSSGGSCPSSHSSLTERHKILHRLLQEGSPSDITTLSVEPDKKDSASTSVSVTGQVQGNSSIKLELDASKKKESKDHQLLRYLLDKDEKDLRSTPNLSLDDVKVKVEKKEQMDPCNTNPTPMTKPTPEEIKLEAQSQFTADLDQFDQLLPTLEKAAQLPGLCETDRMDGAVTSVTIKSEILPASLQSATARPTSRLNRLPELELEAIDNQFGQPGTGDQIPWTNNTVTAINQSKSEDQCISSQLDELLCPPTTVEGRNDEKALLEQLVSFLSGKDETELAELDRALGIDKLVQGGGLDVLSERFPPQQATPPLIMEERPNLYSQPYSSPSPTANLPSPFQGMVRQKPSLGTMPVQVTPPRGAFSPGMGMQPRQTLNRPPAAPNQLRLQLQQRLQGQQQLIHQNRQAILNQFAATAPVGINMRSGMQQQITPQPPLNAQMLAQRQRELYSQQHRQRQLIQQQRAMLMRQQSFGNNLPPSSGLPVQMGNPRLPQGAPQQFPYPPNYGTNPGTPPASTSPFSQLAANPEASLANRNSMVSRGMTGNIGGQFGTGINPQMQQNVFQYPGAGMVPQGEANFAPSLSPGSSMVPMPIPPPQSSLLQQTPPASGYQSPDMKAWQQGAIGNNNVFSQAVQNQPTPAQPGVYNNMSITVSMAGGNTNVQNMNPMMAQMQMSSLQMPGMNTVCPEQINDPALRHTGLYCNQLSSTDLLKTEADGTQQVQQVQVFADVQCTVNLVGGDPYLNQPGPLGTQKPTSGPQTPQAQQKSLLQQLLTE
COUP-TFII inh: NR2F2 transcriptional activity inhibitors, primary screen, cell-based, luciferase reporter, HEK293T, luminescence; inhibition, % at 8.6 µM; HEK293T NGFI-A luciferase reporter; AID 686940, 2013; 370,000 compounds, 0.7% hits;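 active = inhibition above a per-plate cutoff, mean inhibition of test wells between control levels plus 3 SD, cut at about 38% in these data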;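 also: cells cotransfected with COUP-TFII expression vector driving the NGFI-A reporter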
SRC3 inh: SRC3 coactivator transcriptional activity inhibitors, primary screen, cell-based, luminescence; HEK293 GAL4-SRC3 luciferase reporter; inhibition, % at 3.6 µM; 360,000 compounds, 0.17% hits;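 active = inhibition above a per-campaign cutoff, the mean of all compounds plus 3 SD, cut at about 60% in these data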;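 also: higher means less SRC3-driven luciferase light from the GAL4 reporter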
NCOA2 inhibitor: inhibition of GAL4-SRC2 driven luciferase reporter, primary screen, SRC2 inhibitor project, cell-based, luminescence; HEK293 GAL4-SRC2 luciferase reporter; inhibition, % at 9 µM; 370,000 compounds, 0.17% hits; AID 651957, 2012;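 active = inhibition above the mean inhibition of all tested compounds plus 3 SD, set per campaign, cut at about 52% in these data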
Large screens that a line does not name were inactive. Sampled rows, rich in hits. Any-hit rate of the full collection: about 1.1%.

O=C(Nc1ccc(N2CCCCC2)cc1)c1ccccn1	NCOA1 inh 63.8, SRC3 inh 70.9 (no result: GalR3 antag, COUP-TFII inh, NCOA2 inhibitor)
O=C(N/N=C/c1ccc(O)cc1O)c1ccc(CN2C(=O)c3cccc4cccc2c34)cc1	SRC3 inh 68
CC(C)=CC(O)C/C(C)=C/COc1ccc2ccc(=O)oc2c1 (configuration not stated)	LRH-1 inv ag 84.7, SRC3 inh 63.2
CN(c1ncnc(N)c1[N+](=O)[O-])C1CCCCC1	NCOA1 inh 71, SRC3 inh 63, NCOA2 inhibitor 57
S=C1Cc2ccccc2N1	COUP-TFII inh 60, NCOA2 inhibitor 67
CCCN(CC(=O)Nc1ccccc1C)C(=O)CCl	NCOA2 inhibitor 56
COCCCNC(=O)C1CCN(S(=O)(=O)c2ccc3[nH]c(=O)oc3c2)CC1	none (no result: GalR3 antag, LRH-1 inv ag, NCOA1 inh, SRC3 inh)
CC(=O)NC(c1ccc(Cl)cc1Cl)c1ccc2cccnc2c1O (configuration not stated)	LRH-1 inv ag 88
C(=NNc1ccc2ccccc2n1)c1ccccn1	LRH-1 inv ag 80, NCOA1 inh 72, SRC3 inh 68
CC(C)(C)c1nnc(N/N=C/c2ccccc2O)n(N)c1=O	NCOA1 inh 70, SRC3 inh 79
O=C(/C=C/c1ccc(O)cc1)c1ccc(NC2=C(N3CCCCC3)C(=O)c3ccccc3C2=O)cc1	LRH-1 inv ag 76
Cc1cc(/C=c2/sc3nc4ccccc4n3c2=O)c(C)n1-c1ccccn1	LRH-1 inv ag 79, NCOA1 inh 88, COUP-TFII inh 101, SRC3 inh 90, NCOA2 inhibitor 79
Cc1ccc(-n2nnnc2Sc2ccc(S(=O)(=O)NCCN(C)C)cc2[N+](=O)[O-])cc1	SRC3 inh 67.1
O=C(NC1CCCCC1)C(c1cccnc1)N(C(=O)CCl)c1ccc(F)cc1 (configuration not stated)	SRC3 inh 69
CC(C)n1cnc2c(NCc3ccccc3)cc(N[C@H](C)CO)cc21	LRH-1 inv ag 89.5, NCOA1 inh 89.0, SRC3 inh 92.0 (no result: GalR3 antag, COUP-TFII inh, NCOA2 inhibitor)
CC(=O)NC(Cc1ccc2c(c1)OCO2)C(=O)N1CCCC1 (configuration not stated)	none (no result: GalR3 antag, LRH-1 inv ag, NCOA1 inh, SRC3 inh)
O[C@H](COc1ccc(OC(F)(F)F)cc1)CN1CCC(C(O)(c2ccccc2)c2ccccc2)CC1	none (no result: GalR3 antag, LRH-1 inv ag, NCOA1 inh, SRC3 inh)
COc1cc2c(cc1NC(=O)CSc1nnc(-c3ccccc3F)n1-c1ccc(C)cc1)oc1ccccc12	none (no result: GalR3 antag, LRH-1 inv ag, NCOA1 inh, SRC3 inh)
CC[C@@]1(O)C(=O)OCc2c1cc1n(c2=O)Cc2cc3c(CN(C)C)c(O)ccc3nc2-1	LRH-1 inv ag 86, SRC3 inh 71 (no result: GalR3 antag)
CC(C)CN1C(=O)[C@]2(CC(=O)N(C)C2c2ccccc2)c2cc(-n3cc(C4=CCCCC4)nn3)ccc21 (some centres not stated)	none (no result: GalR3 antag, LRH-1 inv ag, NCOA1 inh, SRC3 inh)
O=C(N/N=C/c1c(O)ccc2ccccc12)c1cccc(C(F)(F)F)c1	NCOA1 inh 70.2, SRC3 inh 73.9
COC(=O)C1CN(Cc2ccc(F)cc2)CCS(=O)(=O)N1Cc1ccc(C)cc1 (configuration not stated)	none (no result: GalR3 antag, LRH-1 inv ag, NCOA1 inh, SRC3 inh)
COc1ccc(C(C(=O)NC2CCCCC2)N(C(=O)CCl)c2cccc(Cl)c2)cc1 (configuration not stated)	SRC3 inh 69
CN(C)S(=O)(=O)c1ccc(-c2csc(N/N=C/c3ccco3)n2)cc1	SRC3 inh 73
COc1cccc(-c2nnc3n2N=C(c2ccc(Cl)cc2)CS3)c1	none (no result: GalR3 antag, LRH-1 inv ag, NCOA1 inh, SRC3 inh)
O=C(c1ccccc1)N1CCN(C(=O)N2CCOCC2)CC1	none
Cc1cc(C)c2cc(CN(Cc3ccco3)C(=O)NCc3ccccc3)c(=O)[nH]c2c1	GalR3 antag 14.4
CC1(Cc2ccc(Cl)cc2)C(=O)Nc2ccc(-c3cccnc3)cc21 (configuration not stated)	none
COc1ccc2ccccc2c1/C=N/NC(=O)c1cccc(Br)c1	none
Cc1nc(-c2ccc(C(=O)Nc3ccc(F)cc3)cc2)cs1	none
CC(=O)Nc1ccc(C(/C=C/c2ccccc2)Cc2ccccc2)cc1 (configuration not stated)	none (no result: GalR3 antag, LRH-1 inv ag, NCOA1 inh, SRC3 inh)
COC(=O)[C@]12C[C@H](CC(=O)NCc3cccs3)C(=O)N(CCc3ccc(OC)c(OC)c3)C1=C[C@H](COCc1ccccc1)O[C@@H]2C	none (no result: GalR3 antag, LRH-1 inv ag, NCOA1 inh, SRC3 inh)
Cc1ccccc1CN1CC2=C(CCN(Cc3ccccc3)C2=O)N2CCN=C12	LRH-1 inv ag 85, SRC3 inh 62
O=C(CCC1CCCC1)Nc1ccc(C(=O)NCc2cccnc2)cc1	LRH-1 inv ag 74.2
CC(=O)n1cc(N(C(=O)CCl)c2ccc([N+](=O)[O-])cc2)c2ccccc21	NCOA2 inhibitor 56
Cc1cc(C(=O)COC(=O)c2ccc3c(c2)OCO3)c(C)n1Cc1cccs1	none
CC(C)(C)c1ccc(-c2cc(N)n[nH]2)cc1	NCOA2 inhibitor 55 (no result: GalR3 antag)
COc1cccc(/C=N/Nc2ncnc(Cl)c2N)c1O	SRC3 inh 66
C=C1C(=O)OC2C1CCC(C)C1C=CC(=O)C12C (configuration not stated)	none
CC(=O)C1=C(c2ccc(Br)cc2)C(=O)c2ccccc2C1=O	LRH-1 inv ag 85, NCOA1 inh 91, COUP-TFII inh 71, SRC3 inh 92, NCOA2 inhibitor 70
COc1ccccc1CNC(=O)c1cccc(S(=O)(=O)N2CCN(c3ccc(F)cc3)CC2)c1	none
COc1ccc(N(C(=O)CCl)C(C(=O)NC2CCCCC2)c2cccnc2)cc1 (configuration not stated)	SRC3 inh 70, NCOA2 inhibitor 63
CC(=O)NC(c1ccc2ccccc2c1)c1ccc2cccnc2c1O (configuration not stated)	LRH-1 inv ag 90
CCOC(=O)CC[C@@H]1CC[C@]2(CCCN(C(=O)c3ccc4ccccc4n3)C2)O1	none (no result: GalR3 antag, LRH-1 inv ag, NCOA1 inh, SRC3 inh)
CC(Sc1nc(NCc2ccccc2)nc(N(C)C)n1)C(=O)Nc1ccccc1 (configuration not stated)	none
O=C1CC(=O)OC(c2ccc([N+](=O)[O-])cc2)O1	SRC3 inh 78 (no result: GalR3 antag, COUP-TFII inh, NCOA2 inhibitor)
COc1cccc(/C=N/Nc2ncnc3scc(-c4ccccc4)c23)c1O	LRH-1 inv ag 98, NCOA1 inh 85, SRC3 inh 88
CC[n+]1c(/C=C/N(C)c2ccccc2)n(-c2ccccc2)c2ccc(-c3nc4ccccc4s3)cc21	LRH-1 inv ag 90, NCOA1 inh 82, SRC3 inh 83 (no result: GalR3 antag, COUP-TFII inh, NCOA2 inhibitor)
Cc1cc(NS(=O)(=O)C2CCN(C(=O)Cc3ccc(Cl)c(Cl)c3)CC2)no1	none (no result: GalR3 antag, LRH-1 inv ag, NCOA1 inh, SRC3 inh)
O=C(/C=C/c1ccncc1)c1ccc2c(c1)OCCO2	none
C[n+]1c(-c2ccccc2)cc2c(=Cc3ccccc3)c3ccccc3n21	SRC3 inh 62
CCN(CC(=O)NCCCN1CCOCC1)S(=O)(=O)c1ccc(Cl)cc1	none
